# Sampled rows, rich in hits. Any-hit rate of the full collection: about 27%.
# CYP2C9 inhib: inhibitors of human CYP2C9; AID 777; inhibition, % at 5 µM; hit rate 20% among 96,000; CYP2C9 Supersomes, luciferin-H conversion, luminescence; P11712;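 active = blocking of liver enzyme CYP2C9 beyond about 50% at 5 µM, limit read from the data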
# Target sequence (P11712 whole entry, looked up): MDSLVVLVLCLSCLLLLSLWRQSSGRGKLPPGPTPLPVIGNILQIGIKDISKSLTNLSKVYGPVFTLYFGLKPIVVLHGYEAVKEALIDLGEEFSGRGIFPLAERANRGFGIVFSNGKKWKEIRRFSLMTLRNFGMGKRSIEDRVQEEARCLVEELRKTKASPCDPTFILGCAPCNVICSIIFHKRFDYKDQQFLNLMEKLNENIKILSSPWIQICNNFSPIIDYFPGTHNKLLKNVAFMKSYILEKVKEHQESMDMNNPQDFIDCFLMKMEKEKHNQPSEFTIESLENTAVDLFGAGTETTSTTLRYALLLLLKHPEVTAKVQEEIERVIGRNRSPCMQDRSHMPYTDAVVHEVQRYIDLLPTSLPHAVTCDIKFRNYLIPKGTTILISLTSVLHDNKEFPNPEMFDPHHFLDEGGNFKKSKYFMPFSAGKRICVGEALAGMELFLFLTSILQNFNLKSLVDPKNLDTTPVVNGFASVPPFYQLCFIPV
# CYP2C19 inh: blocks human cytochrome P450 2C19. AID 778. hit rate 21% among 96,000. P33261. inhibition, % at 5 µM. CYP2C19 Supersomes, luciferin-H EGE luminescence, 30 min;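 active = CYP2C19 inhibition above a set limit at 5 µM in the primary screen, cut at about 50% in these data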;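 also: plate controls were negative control wells for no effect and 2.5 mM tranylcypromine positive control for full effect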
# sEH inhibitor: blocks human soluble epoxide hydrolase activity | P34913 | recombinant human sEH enzymatic activity assay | inhibition, % at 2 µM | hit rate 0.34% among 91,000 | AID 707; in the data active = inhibition above about 80%
# CYP2C9 act: CYP2C9 (human) activation | recombinant CYP2C9, luciferin-H conversion, luminescence; active compounds read high; factor 1 = untreated enzyme, 0 = blocked | hit rate 1.4% among 96,000 | AID 1024 | P11712 | activation factor at 5 µM;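 active = activation factor of 2 or more for CYP2C9 at a 5 µM dose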;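 also: 0 = sulfaphenazole-blocked wells and 1 = vehicle-only wells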
# sEH act: activators of human soluble epoxide hydrolase; activation, % at 2 µM; purified human sEH enzymatic activity, activator screen; hit rate 0.04% among 91,000; in the data active = activation above about 37%
# CYP2C19 activ: cytochrome P450 2C19 (human) activation; P33261; AID 1025; 96,000 tested, under 10 active; recombinant CYP2C19, luciferin-H EGE luminescence; active compounds read high; 0 = fully inhibited enzyme, 1 = untreated enzyme; activation factor at 5 µM;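 active = activation factor of at least 2 at 5 µM in the primary screen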;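 also: 0 = wells with 2.5 mM tranylcypromine and 1 = vehicle-only wells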
# Starred values were filed as active, the others as inactive; / = no result shown.
SMILES,CYP2C9 inhib,CYP2C19 inh,sEH inhibitor,CYP2C9 act,sEH act,CYP2C19 activ
CC(=O)c1ccc(N2CCN(CCC#N)CC2)c(F)c1,-2,7,13,1,-12,0.9
COc1cccc(-n2sc3c(c2=S)-c2cc(OC)ccc2NC3(C)C)c1,69*,12,3,0.3,-3,0.9
COCCNS(=O)(=O)c1ccc(SC)cc1,-16,35,-11,1.2,10,0.7
CCSc1nnc(NC(=O)c2csc3c2CCCC3)s1,0,-2,1,1,2,1
CC(C)(C)Cc1nc(-c2ccc(Cl)cc2)no1,-11,-11,-26,1.1,23,1.1
CCOc1ccccc1N1CCN(C(=O)Nc2cccc(Cl)c2)CC1,-27,45,32,1.3,-32,0.6
CCOC(=O)C1CCCN(C(=O)c2cc(Nc3ccc(OC)cc3OC)nc3ccccc23)C1 (stereo unspecified),98*,64*,-1,0,0,0.4
CCc1nnc(N2C(=O)c3cccc4cccc(c34)C2=O)s1,-38,-4,-14,1.4,13,1
O=C(OC1CCS(=O)(=O)c2sccc21)c1ccccc1 (stereo unspecified),35,56*,0,0.7,-2,0.4
CCOc1cc(CNc2ccc3c(c2)OCCO3)cc(Br)c1OC,84*,94*,-8,0.2,10,0.1
CCc1ccc(C(=O)NCc2cccs2)s1,45,80*,/,0.5,/,0.2
Cc1nc(-c2ccc3c(c2)OCO3)cs1,-11,18,-14,1.1,16,0.8
Cc1occc1C(=O)Nc1cc(C(F)(F)F)ccc1Cl,-8,12,5,1.1,-5,0.9
Cc1noc(C)c1COC(=O)CCc1nc2ccccc2c(=O)[nH]1,59*,41,-4,0.4,6,0.6
CC1CCN(C(=S)NC2CCCCC2)CC1,8,70*,/,0.9,/,0.3
O=C1OCCC1Sc1nc2cc(Cl)ccc2s1 (stereo unspecified),-163,92*,/,2.6*,/,0.1
CCOC(=O)C1CCN(c2cc(=O)n(Cc3ccc(F)cc3)c(=O)[nH]2)CC1,26,-5,/,0.7,/,1.1
N#CC(c1cccc(Cl)c1)c1ncc(C(F)(F)F)cc1Cl (stereo unspecified),41,89*,-4,0.6,7,0.1
Cc1cc(/C=C(\C#N)C(=O)NCc2cccs2)c(C)n1-c1ccc([N+](=O)[O-])cc1,/,/,-3,/,3,/
Cn1c(=O)cc(OCCCC(=O)Nc2cccnc2)c2ccccc21,3,-1,-1,1,-1,1
COc1ccc(OCCCC(=O)Nc2ccc3c(c2)OCCO3)cc1,86*,76*,37,0.1,-36,0.2
CCC(C(=O)NCc1ccco1)N(C(=O)CNS(=O)(=O)c1ccccc1)c1ccc(OC)cc1 (stereo unspecified),10,34,2,0.9,-4,0.7
O=C(OCC(=O)c1c[nH]c2ccccc12)c1ccco1,3,24,0,1,-2,0.8
O=C(CCCCCN1C(=O)c2ccccc2C1=O)Nc1ccc(F)cc1,/,/,44,/,-43,/
O=C(CCCn1c(=S)[nH]c2ccsc2c1=O)NCc1ccco1,16,8,6,0.8,-4,0.9
SMILES,CYP2C9 inhib,CYP2C19 inh,sEH inhibitor,CYP2C9 act,sEH act,CYP2C19 activ
CCOCCCNC(=O)c1ccccc1SCC,/,/,9,/,-6,/
CCOc1cc(CNCCO)c(Cl)cc1OCC(=O)NCCc1ccccc1,14,58*,0,0.9,2,0.4
O=[N+]([O-])c1cccc(C(=Nc2cccc(Cl)c2)NO)c1,87*,91*,18,0.1,-16,0.1
CCOc1ccccc1C(=O)Nc1ccccc1O,-469,27,-5,5.7*,9,0.7
COC(=O)CSc1nnc2c(C)cc3cc4c(cc3n12)OCCO4,-9,-6,/,1.1,/,1.1
CCCCN(CC)C(=O)CSc1cc(=O)n(C)c2ccccc12,-30,64*,20,1.3,-17,0.4
Cc1ccc(-n2c(C)nn(-c3ncc(C(F)(F)F)cc3Cl)c2=O)cc1,11,4,-7,0.9,5,1
O=C1C=C(NCc2ccco2)C2(CCCCC2)O1,7,8,3,0.9,-3,0.9
CC(=O)c1c(C)nc(-c2ccccc2)nc1NC(=O)C(C)C,74*,43,-2,0.3,2,0.6
O=C(CSc1ccccn1)Nc1ccc(Br)cn1,15,54*,3,0.9,-1,0.5
CCOCCCNC(=O)C(Cc1ccccc1)NC(=O)c1ccco1 (stereo unspecified),20,18,-10,0.8,13,0.8
Cc1c(C#N)c2ncn(Cc3ccccc3)c(=O)c2n1-c1ccccc1,63*,45,14,0.4,-14,0.6
O=S(=O)(Nc1ncn[nH]1)c1ccc(Cl)cc1,1,83*,-6,1,4,0.2
O=C(C1CCCN(S(=O)(=O)Cc2ccccc2)C1)N1CCc2ccccc21 (stereo unspecified),8,24,-22,0.9,24,0.8
COc1ccc2c(CC(=O)N3CCc4ccccc43)coc2c1,14,64*,-4,0.9,7,0.4
CCOC(=O)N1CCc2c(sc3nc4n(c(=O)c23)N=C(C)CS4)C1,24,6,2,0.8,-1,0.9
O=C(Cn1nc(C(=O)O)c2ccccc2c1=O)NCCC1=CCCCC1,23,58*,/,0.8,/,0.4
Cc1ccccc1OCC(=O)Nn1c(COc2ccccc2)nc2ccccc2c1=O,100*,34,14,0,-13,0.7
O=C(OCc1c(Cl)cccc1Cl)c1cccnc1,22,86*,5,0.8,-5,0.1
CC(=O)Nc1ccc(NS(=O)(=O)C(F)(F)F)cc1,38,14,-3,0.6,5,0.9
CC(C)N(Cc1nc(-c2ccccc2)no1)C(=O)CN1C(=O)c2ccccc2C1=O,/,/,3,/,0,/
O=S(=O)(CCc1nc2ccccc2s1)c1ccc2ccccc2c1,-83,12,-10,1.8,12,0.9
COc1ccc(N(CC(=O)N2CCc3ccccc32)S(=O)(=O)c2c(C)n[nH]c2C)cc1,76*,40,-1,0.2,4,0.6
CNc1nc2ccccc2n1/N=C/c1cccc(OC)c1OC,2,13,-3,1,3,0.9
